ALOX12 inh: Primary qHTS assay for inhibitors of human arachidonate 12S-lipoxygenase (ALOX12): Round 2; Potency, µM (top dose mostly 108 µM), for inactives: top-dose activity change, negative = inhibition, hits mostly inhibitors; AID 1671190, 2021; Polyunsaturated fatty acid lipoxygenase ALOX12 (Homo sapiens), P18054; actives 1.1% (n = 580,000); purified 12hLO, xylenol orange hydroperoxide absorbance; also: % is scaled to controls: 0 for no effect and ±100 for the full control effect
Target sequence (P18054 whole entry, looked up): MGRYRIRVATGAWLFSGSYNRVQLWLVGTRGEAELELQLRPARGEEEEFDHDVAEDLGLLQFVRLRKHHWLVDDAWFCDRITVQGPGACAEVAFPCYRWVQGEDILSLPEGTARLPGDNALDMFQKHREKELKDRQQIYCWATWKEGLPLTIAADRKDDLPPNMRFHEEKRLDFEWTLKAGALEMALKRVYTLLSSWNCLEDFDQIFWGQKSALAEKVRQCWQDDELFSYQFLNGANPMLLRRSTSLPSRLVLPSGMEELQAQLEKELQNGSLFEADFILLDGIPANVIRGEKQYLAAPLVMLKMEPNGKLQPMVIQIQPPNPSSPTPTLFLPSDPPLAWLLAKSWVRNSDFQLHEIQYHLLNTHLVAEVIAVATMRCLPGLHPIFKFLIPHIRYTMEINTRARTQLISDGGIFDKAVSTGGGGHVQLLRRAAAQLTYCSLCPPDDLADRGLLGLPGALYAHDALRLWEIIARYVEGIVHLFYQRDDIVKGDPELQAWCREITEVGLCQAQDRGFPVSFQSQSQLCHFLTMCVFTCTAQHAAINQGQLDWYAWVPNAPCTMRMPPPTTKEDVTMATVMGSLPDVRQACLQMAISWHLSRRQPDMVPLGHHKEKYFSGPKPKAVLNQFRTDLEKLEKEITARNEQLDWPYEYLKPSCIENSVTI
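Hydroperoxide product was detected by ferrous iron/xylenol orange as the 573 to 405 nm absorbance ratio. Arachidonic acid at 40 uM (final) was turned over for 30 min at room temperature by 150 nM human 12hLO, pH 7.0 Hepes buffer, after 15 min compound preincubation.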
SW480 rerep: A quantitative high throughput screen for small molecules that induce DNA re-replication in SW480 colon adenocarcinoma cells. AID 624297, 2012. SW480 DNA re-replication, Hoechst DNA content imaging, 48 h. actives 1.8% (n = 340,000). Potency, µM (series often up to 46.1 µM), without a hit: top-dose re-replication activation, usual class: activators; also: % of control where 0% means no effect; nearly all actives have a fitted effect of over 55% in size
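Quantitative HTS format with DMSO vehicle controls; 48 hr drug incubation at 37 C, then 40 min Hoechst staining and scanning imager measurement at 405 nm excitation.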
KB-V1 cytotox: qHTS assay for MDR1-selective chemotherapeutics: Primary screen using the drug-selected MDR subline cells KB-V1; KB-V1 MDR cells viability, CellTiter-Glo, 72 h; actives 3.4% (n = 400,000); Potency, µM (titrated, usually from 46.1 µM), usual class: cytotoxic; AID 1347076, 2019; also: % is scaled to controls: 0 for no effect and ±100 for the full control effect; nearly all actives have a fitted effect of over 60% in size
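Readout: CellTiter-Glo luminescence, 10 min after addition. Cells: KB-V1 MDR subline, 72 h at 37 degrees C with compound. Analysis: corrected, normalized data fitted to concentration-effect curves.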
KB-3-1 cytotox: qHTS assay for MDR1-selective chemotherapeutics: Primary screen using the parental adenocarcinoma cell KB-3-1; KB-3-1 viability, CellTiter-Glo ATP luminescence, 72 h; Potency, µM (highest dose often 46.1 µM), actives largely listed as cytotoxic; actives 1.4% (n = 400,000); also: % is scaled to controls: 0 for no effect and ±100 for the full control effect; nearly all actives have a fitted effect of over 60% in size
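Luminescent ATP read-out (CellTiter-Glo) measures survival of drug-naive KB-3-1 cells after 72 h compound exposure at 37 °C. Titration series was screened from lowest to highest concentration, with DMSO vehicle plates as background controls.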
MCF10A rerep: A quantitative high throughput screen for small molecules that induce DNA re-replication in MCF 10a normal breast cells. actives 2.9% (n = 350,000). Potency, µM (titrated, usually from 46.1 µM), inactives show at the highest dose activity, positive = re-replication, most hits filed as activators. MCF 10A DNA re-replication, Hoechst nuclear intensity, 48 h; also: % of control where 0% means no effect; nearly all actives have a fitted effect of over 50% in size
PINK1 expr mod: A Quantitative High throughput Screen to Identify Chemical Modulators of PINK1 Expression; Potency, µM (top dose mostly 76.6 µM), inactives show top-dose activation (PINK1 increase), hits mostly activators; PINK1 immunofluorescence, high-content cytometry, 24 h; actives 0.2% (n = 410,000); active = well fitted activation curve with a large enough effect; inconclusive = small, poorly fitted or top-dose-only effect; cell line not stated here; also: % of control where 0% means no effect; nearly all actives have a fitted effect of over 65% in size
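PINK1 protein, normally rapidly degraded, was detected by immunofluorescence after 24 hour compound treatment of a stable cell line. Titration data (5 concentrations) came from laser-scanning cytometry, with CCCP-treated wells as controls.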
Active calls of the source: *; i = inactive; u = inconclusive; x = no result given; [ ] = another dose, or the depositor's remark. A selection: hits, their analogues and other compounds. The true share with any hit is near 5.8%. Unless noted, calls follow the shape of the dose curve; as a rule, active = well fitted curve in the direction sought with a large enough effect; inconclusive = small, poorly fitted or top-dose-only effect, or another doubt; inactive = no such curve, though single readings can be large; an effect the other way counts as inactive or inconclusive. Potency is read from the fitted curve at half-maximal effect.

SMILES | ALOX12 inh | SW480 rerep | KB-V1 cytotox | KB-3-1 cytotox | MCF10A rerep | PINK1 expr mod
COc1c(CC=C(C)C)c(O)cc2oc(=O)c3c4ccc(O)cc4oc3c12 | x | u | u | i | 18µM* | 5%
CCC(=O)C1CCCN(C(=O)c2ccc3nc(-c4cccc(OC)c4)oc3c2)C1 (centres undefined) | u | 8% | i | i | u | 1%
COc1cc(/C=C2/C(=N)N3C(=NC2=O)SN=C3S(C)(=O)=O)ccc1OS(=O)(=O)c1ccc(C)cc1 | u | u | i | i | u | 2%
CCn1c(NC(=O)c2oc3ccccc3c2COC)nc2ccccc21 | 2% | x | x | x | x | x
CCCc1nc2ccccc2c(C(=O)OCC(=O)Nc2cccc(S(=O)(=O)N3CCOCC3)c2)c1CC | 0% | 11% | u | u | u | -3%
CN(C)c1ccc(C(C(=O)NC2CCCCC2)N(Cc2ccco2)C(=O)c2snc(C(N)=O)c2N)cc1 (centres undefined) | -8% | 11% | 21µM* | u | 9% | -2%
COc1ccccc1NC(=O)CC(c1ccc(OC(C)C)cc1)c1ccccc1OC (centres undefined) | 1% | u | 4.6µM* | i | u | 1%
CCc1nc2ccc(C(=O)NC3CCN(Cc4ccccc4)CC3)cn2c1N(CC)Cc1cccc(Br)c1 | -3% | x | 8.2µM* | u | x | -1%
CCC(C(=O)N1CCN(c2ccc(F)cc2)CC1)n1cnc2ccccc2c1=O (centres undefined) | -24% | x | x | x | x | x
CC(C)[C@@H]1Cc2[nH][nH]c(=O)c2[C@H](CCc2ccccc2)O1 | -20% | x | i | i | x | 4%
CCc1ccc(Nc2cc(C)nc3nc(Cc4ccc(Cl)cc4)nn23)cc1 | -11% | x | u | 21µM* | x | u
Cc1ccsc1C(=O)N1CCC(N2C[C@H](O)C[C@H]2C(=O)NC2CCCCC2)CC1 | 70% | x | x | x | x | x
O=C(CCCc1ccccc1)NCc1ccco1 | 6% | x | x | x | x | x
O=C(Nc1ccccn1)c1cc(-c2ccc(Cl)s2)nc2ccccc12 | 2% | -2% | u | u | 21µM* | 3%
CCCCCC1CCC(c2ccc(-c3ccc(OCCC)cc3F)nc2)CC1 (centres undefined) | 24% | x | x | x | x | x
CCc1ccc(C2C(C(=O)N3CCCCC3)=C(C)NC3=C2C(=O)CC(C)(C)C3)cc1 (centres undefined) | -2% | x | x | x | x | x
CCOc1ccc(NC(=O)CSc2nccn2Cc2ccccc2OC)cc1 | -9% | x | x | x | x | x
c1ccc2c(c1)OCCOCCOCCOCCOc1ccccc1OCCO2 | -3% | x | x | x | x | x
Cn1c(=O)c2c(ncn2CCOc2cccc(Br)c2)n(C)c1=O | 4% | 6% | u | 10µM* | 7% | -1%
Cc1cccc(CN2CCC(CNC(=O)c3cccc4c3SCCC4=O)CC2)c1 | 1% | x | x | x | x | x
C1CC(COCCc2noc(C3CNC3)n2)CCO1 | 68% | x | x | x | x | x
CCC(=NN=C(CC)c1ccccc1O)c1ccccc1O | -9% | -3% | u | i | u | 11%
CCOC(=O)c1c(-c2ccc(OC)c(OC)c2)csc1NC(C)=O | -14% | x | x | x | x | x
COc1ccc(-n2nc3ccc(N)cc3n2)cc1 | u | x | i | i | x | 0%
O=C(Nc1nc(-c2ccccn2)cs1)c1ccco1 | u | 4.1µM* | i | i | u | 6%
SMILES | ALOX12 inh | SW480 rerep | KB-V1 cytotox | KB-3-1 cytotox | MCF10A rerep | PINK1 expr mod
CC1CCCCC1NC(=O)NC(=O)CCl (centres undefined) | -13% | 6.5µM* | i | u | u | 4%
CCCN1CCCC12Cc1ccccc1CN([S+](=O)([O-])c1ccccc1)C2 (centres undefined) | 6%[6.33 µM] | x | x | x | x | x
O=C(O)CNC(=O)CNS(=O)(=O)Cc1ccccc1 | -9% | x | x | x | x | x
Cc1cccc(CSCCNC(=S)Nc2ccccc2)c1 | u | 0% | 18µM* | u | 17% | -1%
O=C1OCCN1C(=O)[C@H]1[C@H](c2ccc(Cl)cc2)C(c2cccc(Cl)c2)=NN1c1ccccc1 | x | 12µM* | i | i | u | 3%
O=S(=O)(CC(CN1CCCC1)N1CCCC1)c1ccc2ccccc2c1 (centres undefined) | -18% | 10µM* | u | 12µM* | 12µM* | -9%[38.3 µM]
O=C(Nc1nccs1)c1cc2c(s1)-c1ccccc1OC2 | 24%[57.4 µM] | 16µM* | i | u | 9.2µM* | 4%
Cc1cccc2c1-c1sc(C(=O)Nc3nccs3)cc1CO2 | 5% | 7.3µM* | i | i | 3.7µM* | 5%
CCOc1cc(/C=N/O)cc(Br)c1OCC(=O)NCc1ccccc1 | 0% | 3% | i | i | 17% | -1%
COc1ccc(CNC(=O)c2c(N)n(CCCN3CCOCC3)c3nc4ccccc4nc23)cc1 | u | 2.6µM* | u | i | u | -4%
COc1ccc(OC)c(C2=Nn3c(nnc3-c3ccncc3)SC2)c1 | 5% | u | i | i | -3% | 0%
CC(C)CCNc1nc(-c2ccco2)c2c(c1C#N)CCCC2 | u | u | i | i | 7.3µM* | 14%
O=C(O)c1ccco1 | -12%[176 µM] | x | x | x | x | x
COC(=O)Cc1c(CSc2ccccc2)oc2ccc(O)c(CN(C)C)c12 | 0% | -2% | i | i | u | 5%
CCOc1ccc(NC(=S)N(Cc2ccc(N(C)C)cc2)Cc2ccco2)cc1 | 15% | 10% | 15µM* | i | 19% | 2%
COC(=O)[C@]1(Cc2ccccc2)N[C@H](c2ccc(-c3cccc(Cl)c3)c(OC)c2)[C@@H]2C(=O)N(C)C(=O)[C@@H]21 | 40µM* | u | i | u | 3% | 4%
CCC(=O)Nc1cccc(NC(=S)NC(=O)c2ccccc2Cl)c1 | -2% | 1% | i | i | 6% | 2%
Clc1cc(Cn2nnc(-c3ccccc3)n2)cc2c1OCCCO2 | -27% | x | x | x | x | x
CC(Cc1cccs1)NC(=S)Nc1ccc(Cl)cc1 (centres undefined) | 40µM* | 5% | i | i | 21µM* | u
O=C(NCc1ccccn1)c1ccc2c(c1)CC(=O)N2Cc1ccc(F)cc1 | 1% | x | x | x | x | x
O=C(CN1C(=O)CC(c2ccco2)Sc2ccccc21)Nc1cccc(C(F)(F)F)c1 (centres undefined) | 0% | x | 21µM* | u | x | 0%
Cc1cc(C)c2c(c1)cc(C)c1nnc(SCC(=O)Nc3ccc(S(=O)(=O)N4CCCCC4)cc3)n12 | -18% | 9% | 18µM* | i | -3% | 3%
CC[C@H]1OC(=O)[C@H](C)C(=O)[C@H](C)[C@@H](O[C@H]2O[C@H](C)C[C@H](N(C)C)[C@@H]2O)[C@](C)(OC)C[C@@H](C)C(=O)[C@H](C)[C@H]2N(CCCCn3cnc(-c4cccnc4)c3)C(=O)O[C@]12C | 4.9µM* | x | x | x | x | x

From PubChem
